Among the data in paper PMC7862700, “An all-to-all approach to the identification of sequence-specific readers for epigenetic DNA modifications on cytosine” are binding signal values, retold here.

Holding throughout (experiment): DAPPL (digital affinity profiling via proximity ligation, sequencing); 10 mM Tris-HCl pH 7.5, 50 mM NaCl, 1 mM DTT, 4% glycerol, room temperature, 30 min; GST-TFs on glutathione beads, 16-mer random dsDNA library, 0.1% formaldehyde crosslink after washing; high values mean tight binding
What all share (conditions): protein: recombinant; tags: N-terminal GST; dsDNA, one strand shown

Assay [1] has as its target T1, GABPA (Homo sapiens, UniProt Q06546 1-454).
T1 sequence: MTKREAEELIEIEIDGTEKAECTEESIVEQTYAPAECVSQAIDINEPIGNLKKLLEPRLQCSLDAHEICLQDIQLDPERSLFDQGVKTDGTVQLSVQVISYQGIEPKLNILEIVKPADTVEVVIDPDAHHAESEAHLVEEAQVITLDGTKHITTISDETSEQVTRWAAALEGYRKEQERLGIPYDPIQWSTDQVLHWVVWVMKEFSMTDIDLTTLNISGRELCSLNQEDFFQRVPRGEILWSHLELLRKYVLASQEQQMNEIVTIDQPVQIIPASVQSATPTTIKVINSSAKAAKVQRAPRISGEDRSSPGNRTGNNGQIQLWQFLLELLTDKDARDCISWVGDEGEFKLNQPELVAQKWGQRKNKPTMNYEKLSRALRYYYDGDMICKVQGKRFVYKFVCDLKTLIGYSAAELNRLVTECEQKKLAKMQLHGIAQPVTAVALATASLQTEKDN
The method in brief: (§1)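 Binding signal is given per hexamer as its read frequency for a factor divided by its frequency in the tag-only sample. GST-fused human transcription factors were expressed in yeast, captured on glutathione beads, barcoded with DNA and pooled with that sample, then incubated with 200 nmole of a 16-mer random double-stranded DNA library in Tris/NaCl/DTT/glycerol buffer for 30 min at room temperature. The pools were then washed, crosslinked, proximity-ligated, amplified by PCR and sequenced on an Illumina NextSeq500.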

Assay [2] has as its target T2, ERG (Homo sapiens, UniProt P11308 1-479).
T2 sequence: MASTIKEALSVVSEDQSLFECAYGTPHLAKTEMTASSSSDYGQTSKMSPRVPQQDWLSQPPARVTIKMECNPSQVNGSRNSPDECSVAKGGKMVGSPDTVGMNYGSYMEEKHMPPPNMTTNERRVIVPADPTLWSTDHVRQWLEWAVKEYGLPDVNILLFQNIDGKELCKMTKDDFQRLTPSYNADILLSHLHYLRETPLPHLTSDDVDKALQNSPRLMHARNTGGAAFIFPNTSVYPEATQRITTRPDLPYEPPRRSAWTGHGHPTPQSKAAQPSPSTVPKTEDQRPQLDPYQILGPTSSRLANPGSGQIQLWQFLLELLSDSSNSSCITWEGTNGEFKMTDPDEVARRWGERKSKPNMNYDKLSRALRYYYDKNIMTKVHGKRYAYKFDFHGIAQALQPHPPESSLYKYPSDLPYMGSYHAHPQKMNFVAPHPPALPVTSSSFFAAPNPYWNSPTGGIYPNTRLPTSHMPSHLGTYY
The method in brief:
as §1

The target of assay [3] is ELF1 (Homo sapiens, UniProt P32519 1-619). In a few lines:
as §1

Assay [4] concerns the target SPI1 (Homo sapiens, UniProt P17947 1-270). The method in brief: as §1
For assay [5], the target named is SPIB (Homo sapiens, UniProt Q01892 1-262). In a few lines: as §1
Assay [6] deals with T3, ELK3 (Homo sapiens, UniProt P41970 1-407).
T3 sequence: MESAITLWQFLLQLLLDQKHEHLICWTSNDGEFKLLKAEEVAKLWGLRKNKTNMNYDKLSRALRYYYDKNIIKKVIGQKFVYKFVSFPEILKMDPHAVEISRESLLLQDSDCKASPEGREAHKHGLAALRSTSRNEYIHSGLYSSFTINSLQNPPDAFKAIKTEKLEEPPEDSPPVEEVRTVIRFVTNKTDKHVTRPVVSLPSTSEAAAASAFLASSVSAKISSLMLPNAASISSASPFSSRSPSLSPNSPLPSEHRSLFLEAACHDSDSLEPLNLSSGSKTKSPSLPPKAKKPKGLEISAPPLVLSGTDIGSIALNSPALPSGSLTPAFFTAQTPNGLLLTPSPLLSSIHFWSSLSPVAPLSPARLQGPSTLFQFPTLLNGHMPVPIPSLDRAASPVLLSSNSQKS
The method in brief: as §1

In assay [7] the target is T4, FEV (Homo sapiens, UniProt Q99581 1-238).
T4 sequence: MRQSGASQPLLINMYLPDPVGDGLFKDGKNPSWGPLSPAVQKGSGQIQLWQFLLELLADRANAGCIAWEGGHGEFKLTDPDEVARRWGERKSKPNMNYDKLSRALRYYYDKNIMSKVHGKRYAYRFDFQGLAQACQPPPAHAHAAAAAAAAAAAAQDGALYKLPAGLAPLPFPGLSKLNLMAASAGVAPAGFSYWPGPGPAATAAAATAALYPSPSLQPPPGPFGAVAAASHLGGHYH
In a few lines:
as §1

Assay [8] addresses T5, SPIC (Homo sapiens, UniProt Q8N5J4 1-248).
T5 sequence: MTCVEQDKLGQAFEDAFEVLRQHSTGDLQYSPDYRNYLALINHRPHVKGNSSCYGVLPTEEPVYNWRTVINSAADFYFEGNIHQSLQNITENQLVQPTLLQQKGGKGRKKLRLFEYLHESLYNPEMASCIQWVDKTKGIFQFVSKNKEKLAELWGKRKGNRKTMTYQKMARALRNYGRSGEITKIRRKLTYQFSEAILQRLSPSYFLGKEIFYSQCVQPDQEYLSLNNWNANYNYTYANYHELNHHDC
The method in brief:
as §1

Assay [9] concerns the target ELF4 (Homo sapiens, UniProt Q99607 1-663). In a few lines:
as §1

Assay [10] addresses T6, ELK4 (Homo sapiens, UniProt P28324-2 1-405).
T6 sequence: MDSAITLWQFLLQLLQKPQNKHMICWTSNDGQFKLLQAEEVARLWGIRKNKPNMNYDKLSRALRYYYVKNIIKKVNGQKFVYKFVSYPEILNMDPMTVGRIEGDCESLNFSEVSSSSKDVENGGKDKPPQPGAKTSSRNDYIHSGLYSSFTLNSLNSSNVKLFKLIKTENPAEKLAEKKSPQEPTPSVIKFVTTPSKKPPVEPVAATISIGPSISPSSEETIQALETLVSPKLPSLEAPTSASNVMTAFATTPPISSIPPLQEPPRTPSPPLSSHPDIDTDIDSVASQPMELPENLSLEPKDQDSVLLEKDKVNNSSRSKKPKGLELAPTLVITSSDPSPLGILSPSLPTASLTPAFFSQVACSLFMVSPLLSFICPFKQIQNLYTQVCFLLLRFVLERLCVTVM
In a few lines: as §1

Assay [11] has as its target T7, ELF3 (Homo sapiens, UniProt P78545 1-371).
T7 sequence: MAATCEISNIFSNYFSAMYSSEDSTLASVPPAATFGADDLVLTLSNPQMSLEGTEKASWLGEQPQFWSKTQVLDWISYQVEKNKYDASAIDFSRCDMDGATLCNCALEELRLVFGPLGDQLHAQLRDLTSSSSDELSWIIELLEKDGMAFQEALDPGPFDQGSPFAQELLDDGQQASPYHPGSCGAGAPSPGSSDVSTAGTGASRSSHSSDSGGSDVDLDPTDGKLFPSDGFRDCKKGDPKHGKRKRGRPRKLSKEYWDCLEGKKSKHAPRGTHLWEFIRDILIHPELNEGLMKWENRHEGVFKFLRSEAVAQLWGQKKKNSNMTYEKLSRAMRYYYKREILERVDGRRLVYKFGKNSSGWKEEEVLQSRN
In a few lines: as §1

Assay [12] deals with T8, ETS2 (Homo sapiens, UniProt P15036 1-469).
T8 sequence: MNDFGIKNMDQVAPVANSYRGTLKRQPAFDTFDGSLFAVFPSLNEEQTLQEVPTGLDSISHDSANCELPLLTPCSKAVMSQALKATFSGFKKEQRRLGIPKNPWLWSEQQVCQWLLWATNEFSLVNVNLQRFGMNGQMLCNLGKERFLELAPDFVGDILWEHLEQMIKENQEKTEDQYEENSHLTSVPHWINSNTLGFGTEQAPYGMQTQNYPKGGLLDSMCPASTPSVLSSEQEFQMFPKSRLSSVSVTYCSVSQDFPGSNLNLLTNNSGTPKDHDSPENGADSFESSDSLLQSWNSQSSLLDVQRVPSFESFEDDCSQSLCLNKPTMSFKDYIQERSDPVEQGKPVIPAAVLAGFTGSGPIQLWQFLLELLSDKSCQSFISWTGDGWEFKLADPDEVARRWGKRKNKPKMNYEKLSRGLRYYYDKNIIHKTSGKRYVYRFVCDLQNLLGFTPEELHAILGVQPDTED
The method in brief:
as §1

Assay [13] has as its target T9, ETV7 (Homo sapiens, UniProt Q9Y603 1-341).
T9 sequence: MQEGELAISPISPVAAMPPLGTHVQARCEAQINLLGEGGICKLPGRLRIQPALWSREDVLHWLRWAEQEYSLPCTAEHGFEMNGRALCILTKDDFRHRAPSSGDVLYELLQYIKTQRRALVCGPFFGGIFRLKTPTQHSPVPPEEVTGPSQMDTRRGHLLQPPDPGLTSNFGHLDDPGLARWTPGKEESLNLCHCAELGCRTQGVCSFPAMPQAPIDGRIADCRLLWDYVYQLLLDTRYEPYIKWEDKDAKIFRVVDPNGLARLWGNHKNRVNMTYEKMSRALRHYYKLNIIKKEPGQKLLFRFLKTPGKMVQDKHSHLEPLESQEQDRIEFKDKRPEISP
The method in brief:
as §1

The target of assay [14] is ETV6 (Homo sapiens, UniProt P41212 1-452). The method in brief: as §1
Assay [15] concerns the target T10, ETV2 (Homo sapiens, UniProt O00321 1-342).
T10 sequence: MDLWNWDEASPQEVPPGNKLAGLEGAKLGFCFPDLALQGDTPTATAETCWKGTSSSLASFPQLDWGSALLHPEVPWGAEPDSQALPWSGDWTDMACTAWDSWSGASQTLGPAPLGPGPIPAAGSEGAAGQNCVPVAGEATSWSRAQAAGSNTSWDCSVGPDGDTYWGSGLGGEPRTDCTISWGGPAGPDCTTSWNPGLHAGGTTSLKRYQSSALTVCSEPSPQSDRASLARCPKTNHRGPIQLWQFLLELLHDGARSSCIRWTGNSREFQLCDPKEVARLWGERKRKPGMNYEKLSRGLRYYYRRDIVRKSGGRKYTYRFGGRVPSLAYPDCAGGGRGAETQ
The method in brief: as §1

In assay [16] the target is CRX (Homo sapiens, UniProt O43186 1-299). In a few lines: as §1
The target in assay [17] is T11, ELF5 (Homo sapiens, UniProt Q9UKW6-2 1-255).
T11 sequence: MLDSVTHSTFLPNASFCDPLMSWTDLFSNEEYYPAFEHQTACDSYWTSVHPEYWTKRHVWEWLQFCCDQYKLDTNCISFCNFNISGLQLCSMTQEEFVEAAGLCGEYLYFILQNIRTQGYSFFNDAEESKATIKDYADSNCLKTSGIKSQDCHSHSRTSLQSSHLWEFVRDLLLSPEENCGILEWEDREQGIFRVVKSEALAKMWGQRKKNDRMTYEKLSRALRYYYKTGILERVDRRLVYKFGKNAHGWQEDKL
In a few lines: as §1

Sequence of ELF4 (Q99607 whole entry): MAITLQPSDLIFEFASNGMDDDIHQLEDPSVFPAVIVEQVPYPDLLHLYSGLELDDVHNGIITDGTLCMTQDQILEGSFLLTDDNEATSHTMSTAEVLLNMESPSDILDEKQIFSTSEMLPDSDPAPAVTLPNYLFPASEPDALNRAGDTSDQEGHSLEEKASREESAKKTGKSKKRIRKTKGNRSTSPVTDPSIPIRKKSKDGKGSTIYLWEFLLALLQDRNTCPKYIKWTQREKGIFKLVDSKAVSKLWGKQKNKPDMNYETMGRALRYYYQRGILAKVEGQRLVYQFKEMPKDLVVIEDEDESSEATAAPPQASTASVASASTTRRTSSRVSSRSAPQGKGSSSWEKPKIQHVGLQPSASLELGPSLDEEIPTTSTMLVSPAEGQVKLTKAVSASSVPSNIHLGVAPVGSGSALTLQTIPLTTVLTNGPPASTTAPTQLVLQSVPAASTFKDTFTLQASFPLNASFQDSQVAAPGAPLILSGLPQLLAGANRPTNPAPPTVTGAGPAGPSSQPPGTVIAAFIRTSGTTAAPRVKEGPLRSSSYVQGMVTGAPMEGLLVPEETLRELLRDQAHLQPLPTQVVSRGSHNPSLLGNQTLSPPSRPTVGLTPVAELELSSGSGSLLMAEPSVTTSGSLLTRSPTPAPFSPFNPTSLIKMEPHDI
Sequence of ELF1 (P32519 whole entry): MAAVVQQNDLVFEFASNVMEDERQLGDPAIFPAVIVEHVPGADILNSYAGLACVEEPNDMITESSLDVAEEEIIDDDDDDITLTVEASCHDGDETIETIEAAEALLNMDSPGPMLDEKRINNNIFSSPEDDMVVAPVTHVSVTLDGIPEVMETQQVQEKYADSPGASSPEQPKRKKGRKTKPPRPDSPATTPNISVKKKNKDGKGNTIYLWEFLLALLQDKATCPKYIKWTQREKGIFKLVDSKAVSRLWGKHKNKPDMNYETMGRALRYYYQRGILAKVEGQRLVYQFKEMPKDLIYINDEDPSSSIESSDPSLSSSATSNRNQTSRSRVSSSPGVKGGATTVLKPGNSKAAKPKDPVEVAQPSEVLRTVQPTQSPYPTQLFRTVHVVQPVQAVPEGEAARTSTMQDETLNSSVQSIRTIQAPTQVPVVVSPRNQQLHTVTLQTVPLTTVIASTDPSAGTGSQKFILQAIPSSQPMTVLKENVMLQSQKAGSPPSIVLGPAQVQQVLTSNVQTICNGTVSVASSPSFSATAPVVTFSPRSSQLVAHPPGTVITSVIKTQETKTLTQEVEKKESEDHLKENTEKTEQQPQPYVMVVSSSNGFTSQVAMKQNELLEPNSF
Sequence of ETV6 (P41212 whole entry): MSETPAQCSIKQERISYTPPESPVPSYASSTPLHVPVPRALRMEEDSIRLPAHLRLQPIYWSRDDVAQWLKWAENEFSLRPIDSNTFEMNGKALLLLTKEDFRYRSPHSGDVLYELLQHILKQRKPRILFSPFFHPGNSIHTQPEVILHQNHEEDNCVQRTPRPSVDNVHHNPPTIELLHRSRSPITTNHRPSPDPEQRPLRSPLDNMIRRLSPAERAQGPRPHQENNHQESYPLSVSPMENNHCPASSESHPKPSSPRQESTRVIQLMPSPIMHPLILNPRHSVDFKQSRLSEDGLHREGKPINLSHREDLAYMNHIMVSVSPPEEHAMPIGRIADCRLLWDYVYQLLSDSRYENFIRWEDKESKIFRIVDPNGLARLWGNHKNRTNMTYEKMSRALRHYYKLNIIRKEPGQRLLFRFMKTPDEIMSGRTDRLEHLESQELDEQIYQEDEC
Sequence of CRX (O43186 whole entry): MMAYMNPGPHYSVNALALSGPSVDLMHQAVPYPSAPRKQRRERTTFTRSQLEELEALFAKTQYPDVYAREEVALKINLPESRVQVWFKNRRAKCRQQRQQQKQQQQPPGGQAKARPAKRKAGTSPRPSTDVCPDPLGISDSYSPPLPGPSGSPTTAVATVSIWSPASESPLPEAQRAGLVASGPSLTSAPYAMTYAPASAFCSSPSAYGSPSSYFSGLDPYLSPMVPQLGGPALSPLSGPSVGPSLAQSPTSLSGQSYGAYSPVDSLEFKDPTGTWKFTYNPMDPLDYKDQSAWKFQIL
Sequence of SPIB (Q01892 whole entry): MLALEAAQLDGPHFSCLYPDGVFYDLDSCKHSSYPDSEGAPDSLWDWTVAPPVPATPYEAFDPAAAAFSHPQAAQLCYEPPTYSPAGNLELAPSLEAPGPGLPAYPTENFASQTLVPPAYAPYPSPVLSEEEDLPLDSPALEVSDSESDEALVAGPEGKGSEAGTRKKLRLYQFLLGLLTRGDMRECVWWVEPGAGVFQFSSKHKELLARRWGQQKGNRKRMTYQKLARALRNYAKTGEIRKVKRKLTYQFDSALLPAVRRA

Regarding GTGGCC, the binding signal in assay [1] was 1.06 fold enrichment (6-mer frequency, TF over GST control); in [2] it was 1.1 fold enrichment (6-mer frequency, TF over GST control); in assay [3] it was 1.05 fold enrichment (6-mer frequency, TF over GST control); in assay [4], 1.2 fold enrichment (6-mer frequency, TF over GST control); in assay [5], 1.2 fold enrichment (6-mer frequency, TF over GST control); in [6] it was 1.22 fold enrichment (6-mer frequency, TF over GST control). The binding signal in assay [7] was 1.14 fold enrichment (6-mer frequency, TF over GST control); in assay [8], 1.02 fold enrichment (6-mer frequency, TF over GST control); in [9], 1.02 fold enrichment (6-mer frequency, TF over GST control); in [10], 1.03 fold enrichment (6-mer frequency, TF over GST control); in [11], 1.09 fold enrichment (6-mer frequency, TF over GST control); in assay [12], 1.01 fold enrichment (6-mer frequency, TF over GST control). Besides, the binding signal is 1.01 fold enrichment (6-mer frequency, TF over GST control) in [13] and 1.1 fold enrichment (6-mer frequency, TF over GST control) in assay [14].

Turning to TCAGAC, the binding signal in assay [8] was 1.11 fold enrichment (6-mer frequency, TF over GST control).

As to AGGCAC, the binding signal in [8] is 1.03 fold enrichment (6-mer frequency, TF over GST control).

On to AAAGGC, for which the binding signal in [1] is 1.1 fold enrichment (6-mer frequency, TF over GST control); in assay [7], 1.01 fold enrichment (6-mer frequency, TF over GST control); in [8], 1 fold enrichment (6-mer frequency, TF over GST control); in assay [9], 1.04 fold enrichment (6-mer frequency, TF over GST control); in assay [15], 1.04 fold enrichment (6-mer frequency, TF over GST control); in assay [16], 1.03 fold enrichment (6-mer frequency, TF over GST control). Moreover, the binding signal in [12] was 1 fold enrichment (6-mer frequency, TF over GST control); in [13], 1.03 fold enrichment (6-mer frequency, TF over GST control); in [17], 1 fold enrichment (6-mer frequency, TF over GST control).
